Source: PubChem BioAssay (NCATS)
Inconclusive results are not listed. Activity calls are given as the source filed them. The call rests on the fitted dose curve; in most records, active means well fitted inhibition curve with a large enough effect; inconclusive means small, poorly fitted or top-dose-only effect; inactive means flat fitted curve, though single readings scatter.

Test: P-glycoprotein substrates identified in KB-8-5-11 adenocarcinoma cell line, qHTS therapeutic library screen (AID 1346987); further: nearly all actives have a fitted effect of over 65% in size
Conditions: KB-8-5-11 (P-gp overexpressing) viability, CellTiter-Glo, 72 h; series mostly up to 44.5 µM; activity change, negative = cytotoxicity: at the top concentration
How it was run: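 Steps: plate 500 KB-8-5-11 cells/well in DMEM + 10% FCS (colchicine removed); pin compounds in dose-response; incubate 72 h, 37 degree C, 5% CO2; add CellTiter-Glo, 5 min; read luminescence.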
On the % scale 0 is the no-effect control and ±100 the full control effect; potency means the concentration at half of the fitted maximal effect.

For `CC(C)[N+](C)(C)CC(O)COc1cccc2ccccc12` (stereo unspecified), which “activity change, negative = cytotoxicity” value is on record?
The value was -5.78% (inactive).

Which “activity change, negative = cytotoxicity” value does the source give for `C/C=C/C=N/NC(=O)c1ccncc1` here?
The value was 0.0958% (inactive).

Which “activity change, negative = cytotoxicity” value does the source give for `OC[C@H]1O[C@@H]2O[C@H]3[C@H](O)[C@@H](O)[C@@H](O[C@H]4[C@H](O)[C@@H](O)[C@@H](O[C@H]5[C@H](O)[C@@H](O)[C@@H](O[C@H]6[C@H](O)[C@@H](O)[C@@H](O[C@H]7[C@H](O)[C@@H](O)[C@@H](O[C@H]8[C@H](O)[C@@H](O)[C@@H](O[C@H]1[C@H](O)[C@H]2O)O[C@@H]8CO)O[C@@H]7CO)O[C@@H]6CO)O[C@@H]5CO)O[C@@H]4CO)O[C@@H]3CO` here?
The value was -5.14% (inactive).

Which “activity change, negative = cytotoxicity” value does the source give for `CCOCCn1c(N2CCCN(C)CC2)nc2ccccc21` here?
The value was -3.22% (inactive).

Which “activity change, negative = cytotoxicity” value does the source give for `Nc1ccc(C(=O)NCC(=O)O)cc1` here?
The value was 9.24% [at 17.3 µM] (inactive).

With `O=S(=O)(O)c1ccc(O)cc1` as the compound, how does the “activity change, negative = cytotoxicity” value read?
The value was 8.84% (inactive).

With `Cc1ncc(CO)c(C=O)c1O` as the compound, how does the “activity change, negative = cytotoxicity” value read?
Its value is -15.5% (inactive).

Which “activity change, negative = cytotoxicity” value does the source give for `CC(C)[C@@H]1CC[C@@H](C)CC1=O` here?
The value was 0.282% (inactive).

Which “activity change, negative = cytotoxicity” value does the source give for `N#CCC(=O)NN` here?
The value was -2.62% (inactive).

Which “activity change, negative = cytotoxicity” value does the source give for `C=C[C@H]1CN2CC[C@H]1C[C@@H]2[C@@H](O)c1ccnc2ccc(OC)cc12` here?
The value was -24.3% (inactive).

With `OCc1ccccn1` as the compound, how does the “activity change, negative = cytotoxicity” value read?
Its value is 1.81% (inactive).

With `O=C(O)C(Cc1cc(I)c(O)c(I)c1)c1ccccc1` (stereo unspecified) as the compound, how does the “activity change, negative = cytotoxicity” value read?
Its value is -1.85% (inactive).

With `CC(C)NCC(O)c1ccc2ccccc2c1` (stereo unspecified) as the compound, how does the “activity change, negative = cytotoxicity” value read?
The value was 3.47% (inactive).

Which “activity change, negative = cytotoxicity” value does the source give for `C[N+]1(CC2COC(c3ccccc3)(C3CCCCC3)O2)CCCCC1` (stereo unspecified) here?
The value was 2.57% (inactive).

Which “activity change, negative = cytotoxicity” value does the source give for `CC(C)Nc1cccnc1N1CCN(C(=O)c2cc3cc(NS(C)(=O)=O)ccc3[nH]2)CC1` here?
The value was -16% (inactive).

For `C=C[C@H]1CN2CC[C@H]1C[C@H]2[C@H](O)c1ccnc2ccc(OC)cc12`, which “activity change, negative = cytotoxicity” value is on record?
The value was -26.1% (inactive).

Which “activity change, negative = cytotoxicity” value does the source give for `NC1CCN(c2nc3c(cc2F)c(=O)c(C(=O)O)cn3-c2ccc(F)cc2F)C1` (stereo unspecified) here?
Its value is -10.5% (inactive).

With `CC(=C(CCOC(=O)C(C)C)SSC(CCOC(=O)C(C)C)=C(C)N(C=O)Cc1cnc(C)nc1N)N(C=O)Cc1cnc(C)nc1N` as the compound, how does the “activity change, negative = cytotoxicity” value read?
The value was -6.62% (inactive).

Which Potency does the source give for `CCN1/C(=C/C=C/c2sc3ccccc3[n+]2CC)Sc2ccccc21` here?
The Potency was 18.4 µM (active).

Which “activity change, negative = cytotoxicity” value does the source give for `CCN1CCN(C(=O)N[C@@H](C(=O)N[C@@H]2C(=O)N3C(C(=O)O)=C(CSc4nnnn4C)CS[C@H]23)c2ccc(O)cc2)C(=O)C1=O` here?
Its value is 25.4% (inactive).

Which “activity change, negative = cytotoxicity” value does the source give for `CC(=O)OCC1=C(C(=O)O)N2C(=O)[C@@H](NC(=O)CSc3ccncc3)[C@H]2SC1` here?
Its value is -3.15% (inactive).

With `Nc1nc(-c2ccccc2)c(Br)c(=O)[nH]1` as the compound, how does the “activity change, negative = cytotoxicity” value read?
The value was 8.26% (inactive).

Which “activity change, negative = cytotoxicity” value does the source give for `CC(=O)Nc1ccc(OCC(O)CNC(C)C)cc1` (stereo unspecified) here?
Its value is 10.8% (inactive).

With `OCCOCCN1CCN(C2=Nc3ccccc3Sc3ccccc32)CC1` as the compound, how does the “activity change, negative = cytotoxicity” value read?
Its value is -33.1% (inactive).

Which “activity change, negative = cytotoxicity” value does the source give for `CC(O)Cn1cnc2c1c(=O)n(C)c(=O)n2C` (stereo unspecified) here?
The value was 5.63% [at 17.3 µM] (inactive).

For `N[C@H](C(=O)O)[C@@H](O)c1ccc(O)c(O)c1`, which “activity change, negative = cytotoxicity” value is on record?
Its value is -4.75% (inactive).

With `CCOC(=O)c1c(N)sc2c1CCN(Cc1ccccc1)C2` as the compound, how does the “activity change, negative = cytotoxicity” value read?
The value was 5.99% (inactive).

With `Oc1c(Cl)cc(Cl)c(Cl)c1Cc1c(O)c(Cl)cc(Cl)c1Cl` as the compound, how does the Potency read?
Its Potency is 2.06 µM (active).

With `C=C[C@@]1(C)CC(=O)[C@]2(O)[C@@]3(C)[C@@H](O)CCC(C)(C)[C@@H]3[C@H](O)[C@H](OC(C)=O)[C@@]2(C)O1` as the compound, how does the “activity change, negative = cytotoxicity” value read?
Its value is 0.996% (inactive).

Which “activity change, negative = cytotoxicity” value does the source give for `CC(=O)Nc1ccc(OC(=O)c2ccccc2OC(C)=O)cc1` here?
The value was 0.0419% (inactive).

For `CC(C)(C)CC(C)(C)c1ccc(O)c(-n2nc3ccccc3n2)c1`, which “activity change, negative = cytotoxicity” value is on record?
The value was -5.16% (inactive).

For `CN(C)C(=O)Nc1ccc(Cl)c(Cl)c1`, which “activity change, negative = cytotoxicity” value is on record?
The value was -3.2% (inactive).

For `CC(C)Cc1ccc(CC(=O)O)cc1`, which “activity change, negative = cytotoxicity” value is on record?
The value was -5.87% (inactive).

Which “activity change, negative = cytotoxicity” value does the source give for `O=C(O)CCC(=O)Nc1ccc(S(=O)(=O)Nc2nccs2)cc1` here?
Its value is 7.88% [at 17.3 µM] (inactive).

Which “activity change, negative = cytotoxicity” value does the source give for `CNCCc1ccccn1` here?
Its value is -0.195% [at 17.3 µM] (inactive).

With `CN1CCC(OC(c2ccccc2)c2ccccc2)CC1` as the compound, how does the “activity change, negative = cytotoxicity” value read?
The value was -29.3% [at 17.3 µM] (inactive).
